The text below walks through data of the supplement of paper PMC10042075.

Values joined by “and” are separate entries in the source; they are usually repeats but may differ in a detail not shown here. Equal values may be shown once. Where a name gives a salt, the structure may show the parent alone. ± gives the standard deviation of the averaged measurements.

The test system of this experiment is LASCPC-01. Nature of the experiment: cell viability relative to DMSO control (fraction); higher = less growth inhibition (more viable cells). The following applies: 2 µM; 72 h. Here is the method: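 High-throughput single-dose screen in the LASCPC-01 NEPC cell line in 384-well plates. Cells were treated with each compound at 2 µM for 72 h, and viability was read by CellTiter-Glo luminescence. Values are normalised to the DMSO control (compound/DMSO) from three replicates; only the 5-HT-related subset of the 7315-compound library is given.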
With `CNCC[C@H](Oc1cccc2ccccc12)c1cccs1` [Duloxetine HCl], the cell viability is 1.13.
As to `CNCCC(Oc1ccc(C(F)(F)F)cc1)c1ccccc1` (stereo not given) [Fluoxetine], the cell viability was 0.892 ± 0.41.
`CN[C@H]1CC[C@@H](c2ccc(Cl)c(Cl)c2)c2ccccc21` [Sertraline HCl] came in with a cell viability of 0.833.
As to `Cc1cnc(CNCC2(F)CCN(C(=O)c3ccc(F)c(Cl)c3)CC2)nc1`, the cell viability stood at 0.989.
`NCCCCCNCC12CC3CC(CC(C3)C1)C2` [IEM 1754 dihydrobroMide] came in with a cell viability of 0.808.
With `COC(=O)[C@H]1[C@H]2C[C@@H]3c4[nH]c5cc(OC)ccc5c4CCN3C[C@H]2C[C@@H](OC(=O)c2cc(OC)c(OC)c(OC)c2)[C@@H]1OC` [Reserpine] the figure was 0.918.
In the case of `CN(C)C/C=C(/c1ccc(Br)cc1)c1cccnc1` [Zimelidine dihydrochloride], the cell viability amounted to 1.01.
The compound `CCc1nn(CCCN2CCN(c3cccc(Cl)c3)CC2)c(=O)n1CCOc1ccccc1` [Nefazodone hydrochloride] showed a cell viability of 1.03.
`C=C1C(=O)O[C@H]2[C@H]1CC/C(C)=C/CC[C@@]1(C)O[C@@H]21` [Parthenolide] displayed a cell viability of 0.323.
With `Cc1ncc(CO)c(CO)c1O` [Metadoxine] the figure was 1.13; with `O=C(OC1C[C@@H]2CC3C[C@H](C1)N2CC3=O)c1c[nH]c2ccccc12` (stereo not given in full) [Dalasetron Mesylate Hydrate], 0.985.
The figure for `O=C(c1ccc(F)cc1)C1CCN(CCn2c(=O)[nH]c3ccccc3c2=O)CC1` [Ketanserin] is 0.968; for `CC(CN1c2ccccc2Sc2ccccc21)N(C)C` (stereo not given) [Promethazine] it is 1.11; for `N=C(N)NC(=N)Nc1ccccc1` [Phenylbiguanide] it is 0.637.
On to `COCCCC/C(=N\OCCN)c1ccc(C(F)(F)F)cc1` [Fluvoxamine maleate], for which the cell viability is 1.07 ± 0.028.
As for `CCN1CCN(c2cc(-c3ccc(F)cc3)c3c(n2)CCCCCC3)CC1` [Blonanserin], the cell viability was 0.776.
The compound `Cc1ccc(C(=O)Oc2ccc(C(CN(C)C)C3(O)CCCCC3)cc2)cc1` (stereo not given) [Ansofaxine hydrochloride] displayed a cell viability of 0.931.
With `CN(C)CCC=C1c2ccccc2CCc2ccccc21` [Amitriptyline HCl] the figure was 1.15; with `COc1ccc(NS(=O)(=O)c2sc3ccc(Cl)cc3c2C)cc1N1CCNCC1`, 1.09 and 0.772.
With `CNS(=O)(=O)Cc1ccc2[nH]cc(CCN(C)C)c2c1` [Sumatriptan Succinate] the figure was 0.971; with `C=CCc1ccccc1OCC(O)CNC(C)C` (stereo not given) [Alprenolol], 1.03.
For `CNc1cc(NS(=O)(=O)c2ccc(N)cc2)nc(NC)n1` [Ro 04-6790 dihydrochloride], the cell viability came out at 1.03.
Take `CN1CCC(=C2c3ccccc3CCc3sccc32)CC1` [Pizotifen]: the cell viability worked out at 0.586.
On to `Cn1cc(C(=O)OCC2CCN(CCNS(C)(=O)=O)CC2)c2ccccc21`, for which the cell viability worked out at 0.959.
In turn, `CN(C)CCC[C@@]1(c2ccc(F)cc2)OCc2cc(C#N)ccc21` [Escitalopram Oxalate] returned a cell viability of 0.982.
For `CN1CCN(C2=Nc3cc(Cl)ccc3Nc3ccccc32)CC1` [Clozapine], the cell viability amounted to 1.24.
For the compound `Cc1cc2c(s1)Nc1ccccc1N=C2N1CCN(C)CC1` [Olanzapine], the cell viability is 1.02 ± 0.042.
The figure for `COCCCN1CCC(NC(=O)c2cc(Cl)c(N)c3c2OCC3)CC1` [Prucalopride] is 0.922; for `Cc1ccc(Sc2ccccc2N2CCNCC2)c(C)c1` [Vortioxetine] it is 0.666; for `COCCCN1CCC(NC(=O)c2cc(Cl)c(N)c3c2OCC3)CC1` [Prucalopride Succinat] it is 1.1.
On to `CN1CCCCC1CCN1c2ccccc2Sc2ccc([S+](C)[O-])cc21` (stereo not given) [Mesoridazine Besylate], for which the cell viability came out at 1.07.
The figure for `Cc1cc(NC(=O)Nc2ccc3c(ccn3C)c2)sn1` is 0.944; for `Cc1ccc(Sc2ccccc2N2CCNCC2)c(C)c1` it is 1.01; for `CNS(=O)(=O)CCc1ccc2[nH]cc(C3CCN(C)CC3)c2c1` [Naratriptan hydrochloride] it is 1.02.
Regarding `COc1ccccc1N1CCN(CCCCN2C(=O)c3ccccc3C2=O)CC1` [NAN-190 hydrobromide], the cell viability stood at 0.884.
`CN(C)CCCN1c2ccccc2CCc2ccc(Cl)cc21` [Clomipramine HCl]: the cell viability came out at 0.826.
`CN1CCC(=C2c3ccccc3C=Cc3ccccc32)CC1` [Cyproheptadine hydrochloride]: the cell viability is 1.14.
`N#Cc1ccc2[nH]cc(CCCCN3CCN(c4ccc5oc(C(N)=O)cc5c4)CC3)c2c1` [Vilazodone HCl] displayed a cell viability of 0.916.
The compound `Cc1cc(-c2ccccc2)nnc1NCCN1CCOCC1` [Minaprine dihydrochloride] came in with a cell viability of 1.
Compound `CN(C)CCCC1(c2ccc(F)cc2)OCc2cc(C#N)ccc21` (stereo not given) [Citalopram hydrobromide] returned a cell viability of 1.06.
